Results: PubChem BioAssay (Tox21)
Records with an inconclusive call do not appear. Calls of active or inactive are those of the source. Unless noted, the call rests on the fitted dose curve; in most records, active means well fitted curve in the direction sought with a large enough effect in the repeat runs; inconclusive means weak or mixed curves; inactive means no such curve, though single readings can be large; an effect the other way counts as inactive or inconclusive. Where a SMILES comes first, the peptide text is derived from it. [ ]: non-standard residue; d: D form. pGlu = O=C1CC[C@@H](C(=O)O)N1

Columns and labels:
[1] = qHTS assay to identify small molecule agonists of the estrogen receptor alpha (ER-alpha) signaling pathway in the presence of an antagonist - cell viability counter screen (AID 1259386);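 further: series mostly up to about 92 µM; cells exposed to compounds for 22 h at 37 °C before the viability read; nearly all actives have a fitted effect of over 30% in size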
In short: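 Cell viability in VM7Luc4E2 cells (endogenous full-length ER-alpha) measured by CellTiter-Fluor fluorescence in the same wells as the luciferase screen. Cells pre-cultured 5 days in charcoal-stripped serum, then treated 22 h with compounds at 15 concentrations plus 10.0nM ICI-182,780.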

[2] = molecular target: Progesterone receptor (Homo sapiens) (UniProt P06401); assay: qHTS assay to identify small molecule agonists of the progesterone receptor (PR) signaling pathway (AID 1346784; calls by dose curve; further: nearly all actives have a fitted effect of over 30% in size)
In short: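 Cells (PR-UAS-bla HEK 293T, GripTite) were plated in assay medium containing 2% charcoal-stripped FBS and incubated 6 hr. Test compounds in DMSO were added for 16 hr at 37C. FRET substrate was then loaded for 2 hr at room temperature before fluorescence reading.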

[3] = qHTS assay to identify small molecule antagonists of the progesterone receptor (PR) signaling pathway - cell viability counter screen (AID 1346798); further: series mostly up to about 92 µM; nearly all actives have a fitted effect of over 50% in size
In short: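 Counter screen for cytotoxicity: viability of PR-UAS-bla HEK293T cells was measured with CellTiter-Glo luminescence following 16 hr compound exposure in the presence of R5020.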

[4] = qHTS assay to identify small molecule agonists of the progesterone receptor (PR) signaling pathway - cell viability counter screen (AID 1346799; calls by dose curve; further: nearly all actives have a fitted effect of over 45% in size)
In short: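 Cells (PR-UAS-bla HEK293T) are plated at 3,000/well in 2% charcoal-stripped FBS medium, rested 6 hr, dosed and incubated 16 hr at 37C. CellTiter-Glo is then added and luminescence measured after 30 min at room temperature.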

[5] = qHTS assay to identify small molecule antagonists of the TGF-beta/Smad signaling pathway - cell viability counter screen (AID 1346824); further: nearly all actives have a fitted effect of over 50% in size
In short: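 SBE-bla HEK 293T cells, incubated overnight, then compound plus 0.25 ng/mL TGF-beta1 (stock added) for 5 hr at 37 C. Viability was read in the same wells by CellTiter-Glo luminescence after 30 min at room temperature.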

[6] = qHTS assay to identify small molecule agonists of the TGF-beta/Smad signaling pathway - cell viability counter screen (AID 1346829); further: top concentration of the series differs between compounds; nearly all actives have a fitted effect of over 45% in size
In short: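 Luminescence from CellTiter-Glo, read after a 30 min room-temperature incubation, gives cell viability of SBE-bla HEK 293T cells treated 5 hr with compounds at 37 C.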

[7] = qHTS assay to identify small molecule agonists of the TGF-beta/Smad signaling pathway (AID 1346859; active means well fitted activation curve with a large enough effect in the signal ratio in the repeat runs, not every such curve was filed as active; the % refers to the signal ratio; further: series mostly up to about 77 µM)
In short: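 Reporter line: HEK 293T with stably integrated SBE-controlled beta-lactamase. Compound exposure lasts 5 hr at 37 C and 5% CO2; substrate loading follows for 2 hr at room temperature, with emission read at 460 and 530 nm.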

[8] = molecular target: Thyrotropin-releasing hormone receptor (Homo sapiens) (UniProt P34981); assay: qHTS assay to identify small molecule antagonists of the thyrotropin-releasing hormone receptor (TRHR) signaling pathway (AID 1346877; active means well fitted inhibition curve with a large enough effect in the repeat runs, not every such curve was filed as active; further: series mostly up to about 51 µM)
In short: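 TRHR-expressing HEK293 cells loaded with calcium dye for 2 h at 37 C; compounds pre-incubated 5 min at room temperature before TRH challenge at 1 nM final. Intracellular calcium fluorescence read kinetically for 3 min; 15 concentrations in triplicate.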

[9] = molecular target: Thyrotropin-releasing hormone receptor (Homo sapiens) (UniProt P34981); assay: qHTS assay to identify small molecule agonists of the thyrotropin-releasing hormone receptor (TRHR) signaling pathway (AID 1346891; calls by dose curve; further: series mostly up to about 58 µM)
In short: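 Cells: TRHR-Hek293, seeded and incubated 18 h. Dye loading: 2 h at 37 °C. Compound added from DMSO stock by pin tool. Read-out: kinetic calcium fluorescence over 3 min.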

[10] = molecular target: Progesterone receptor (Homo sapiens) (UniProt P06401); assay: qHTS assay to identify small molecule antagonists of the progesterone receptor (PR) signaling pathway (AID 1346795; active means well fitted inhibition curve with a large enough effect in the signal ratio in the repeat runs, not every such curve was filed as active; the % refers to the signal ratio)
In short: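 Antagonist mode: compounds tested against 1 nM (final) promegestone stimulation in HEK293T cells expressing PR-UAS-bla reporter, 16 hr at 37C, 5% CO2; beta-lactamase activity detected via B/G FRET substrate after 2 hr at room temperature.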

Measured: Potency

Thyrotropin-releasing hormone receptor (Homo sapiens), sequence (P34981 whole entry, looked up): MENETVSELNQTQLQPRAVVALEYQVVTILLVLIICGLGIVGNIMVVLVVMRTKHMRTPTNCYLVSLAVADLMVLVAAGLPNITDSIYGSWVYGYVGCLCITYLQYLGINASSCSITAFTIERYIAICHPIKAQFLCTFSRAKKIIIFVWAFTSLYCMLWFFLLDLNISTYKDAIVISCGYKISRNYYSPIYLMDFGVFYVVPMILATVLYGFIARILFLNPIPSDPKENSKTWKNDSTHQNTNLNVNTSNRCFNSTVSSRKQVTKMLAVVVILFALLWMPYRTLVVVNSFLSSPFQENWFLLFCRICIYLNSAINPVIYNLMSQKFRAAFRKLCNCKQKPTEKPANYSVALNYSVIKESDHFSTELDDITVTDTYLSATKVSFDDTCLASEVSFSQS
Progesterone receptor (Homo sapiens), sequence (P06401 whole entry, looked up): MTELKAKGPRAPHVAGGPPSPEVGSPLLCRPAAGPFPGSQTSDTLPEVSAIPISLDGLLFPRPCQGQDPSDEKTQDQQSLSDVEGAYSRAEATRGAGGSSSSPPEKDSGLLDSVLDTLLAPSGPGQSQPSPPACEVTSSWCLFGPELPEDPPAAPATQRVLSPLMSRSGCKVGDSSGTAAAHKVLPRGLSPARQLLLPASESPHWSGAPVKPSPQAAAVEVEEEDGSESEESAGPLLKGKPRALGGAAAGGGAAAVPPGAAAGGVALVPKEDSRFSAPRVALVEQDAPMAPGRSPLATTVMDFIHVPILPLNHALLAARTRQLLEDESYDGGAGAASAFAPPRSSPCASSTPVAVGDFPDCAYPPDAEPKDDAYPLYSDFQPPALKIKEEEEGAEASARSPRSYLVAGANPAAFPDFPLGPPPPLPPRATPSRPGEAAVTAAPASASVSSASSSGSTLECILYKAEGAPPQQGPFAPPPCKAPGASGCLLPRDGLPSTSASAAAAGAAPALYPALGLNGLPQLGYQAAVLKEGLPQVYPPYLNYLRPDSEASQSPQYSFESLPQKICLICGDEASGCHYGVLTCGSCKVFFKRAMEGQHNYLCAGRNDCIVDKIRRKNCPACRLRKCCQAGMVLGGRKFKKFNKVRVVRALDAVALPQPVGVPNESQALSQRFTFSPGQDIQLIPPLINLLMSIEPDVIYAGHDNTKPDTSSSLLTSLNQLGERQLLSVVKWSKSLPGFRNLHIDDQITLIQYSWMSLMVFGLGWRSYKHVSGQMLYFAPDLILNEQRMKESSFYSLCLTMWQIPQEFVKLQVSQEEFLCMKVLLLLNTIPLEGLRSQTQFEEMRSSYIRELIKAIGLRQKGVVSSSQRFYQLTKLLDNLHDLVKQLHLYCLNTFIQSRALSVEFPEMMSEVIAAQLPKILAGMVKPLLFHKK

O=Cc1cccc(Br)c1
not listed: [10]
inactive: all other assays above

CCCCc1nc(Cl)c(CO)n1Cc1ccc(-c2ccccc2-c2nn[nH]n2)cc1
not listed: [2] | [8] | [9]
inactive: all other assays above

CCOc1c(N2CCOCC2)cnn(C)c1=O
not listed: [4] | [10]
inactive: all other assays above

CN(C)CCCN(C)CCCN(C)C
not listed: [3] | [4] | [10]
inactive: all other assays above

Cc1ccc(C(=O)c2ccc(CC(=O)O)n2C)cc1
not listed: [7] | [10]
inactive: all other assays above

CNCCO
not listed: [2]
inactive: all other assays above

O=C(O)CNC(=O)c1ccc(CO)o1
not listed: [2] | [7]
inactive: all other assays above

O=S(=O)(O)c1cccc(S(=O)(=O)O)c1
inactive: [1] | [10] | [3] | [5] | [6] | [7]

C1CCC2(CCCCO2)OC1
not listed: [2]
inactive: all other assays above

CC1OC1C1CCC2(C)OC2C1 (configuration not stated)
not listed: [10]
inactive: all other assays above

CCNC(=O)[C@@H]1CCCN1C(=O)[C@H](CCCN=C(N)N)NC(=O)[C@H](CC(C)C)NC(=O)CNC(=O)[C@H](Cc1ccc(O)cc1)NC(=O)[C@H](CO)NC(=O)[C@H](Cc1c[nH]c2ccccc12)NC(=O)[C@H](Cc1cnc[nH]1)NC(=O)[C@@H]1CCC(=O)N1 ([pGlu]HWSYGLRP-NHEt)
inactive: [1] | [10] | [3] | [5] | [6] | [7]

OCCc1ccccn1
not listed: [2]
inactive: all other assays above

O=C(c1ccccc1)C1(O)CCCCC1
not listed: [10]
inactive: all other assays above

CCC(C)(CN(C)C)OC(=O)c1ccccc1 (configuration not stated)
inactive: [1] | [10] | [3] | [5] | [6] | [7]

C=C[Si](OC(C)=O)(OC(C)=O)OC(C)=O
not listed: [2]
inactive: all other assays above

C[N+]12CCC(CC1)C(OC(=O)C(O)(c1ccccc1)c1ccccc1)C2 (configuration not stated)
not listed: [2]
inactive: all other assays above

CNC(=O)Nc1ccc(Cl)c(Cl)c1
not listed: [3] | [10]
inactive: all other assays above

O=C(O)CNC(=O)c1ccccc1
not listed: [2]
inactive: all other assays above

CN(C)C(=O)Oc1cccc([N+](C)(C)C)c1
not listed: [2] | [7]
inactive: all other assays above

CCOc1ccc2nc(S(N)(=O)=O)sc2c1
not listed: [3] | [10]
inactive: all other assays above

CN(C)C(=O)Oc1ccc[n+](C)c1
not listed: [2] | [8] | [9]
inactive: all other assays above

COC(=O)C1=C(C)NC(C)=C(C(=O)OC(C)C)C1c1cccc2nonc12 (configuration not stated)
inactive: [1] | [2] | [5] | [6] | [7]

Nc1ccccn1
inactive: [4] | [5] | [6] | [7] | [8] | [9]

C[C@@H]1C[C@H]2[C@@H]3C[C@H](F)C4=CC(=O)C(Cl)=C[C@]4(C)[C@@]3(F)[C@@H](O)C[C@]2(C)[C@@]1(O)C(=O)CO
not listed: [2] | [4] | [10]
inactive: all other assays above

O=C(O)Cc1csc(-c2ccc(Cl)cc2)n1
not listed: [2] | [7] | [10]
inactive: all other assays above

O=C1NC(=O)C2CC=CCC12 (configuration not stated)
inactive: [1] | [5] | [8] | [9]
